Laboratory results: PubChem BioAssay (NCATS)
Records with an inconclusive call do not appear. Active and inactive are the calls of the source. The call rests on the fitted dose curve; in most records, active means well fitted curve in the direction sought with a large enough effect; inconclusive means small, poorly fitted or top-dose-only effect, or another doubt; inactive means no such curve, though single readings can be large; an effect the other way counts as inactive or inconclusive. Numbered stars: 1 amine (or outer) side, 2 acyl side, 3 side chain; on linkers, the order of the positions; unused ones are H or OH. Bridge positions count the residues as written; N and C are the ends. Square brackets hold non-standard residues; d marks the D form. Peptide text beside a SMILES is read from it. * marks the point of attachment. ξ: configuration not given here. ΔAla(Z-3-ureido) = NC(=O)N/C=C(\N)C(=O)O; X3 = NC1=NCCC(C(N[*:1])C(=O)[*:2])N1; ξβ3hOrn = NCCCC(N)CC(=O)*; Dap = NC[CH](N)C(=O)O

Target: Luciferin 4-monooxygenase (Photinus pyralis) (UniProt P08659)
Sequence (P08659 whole entry, looked up): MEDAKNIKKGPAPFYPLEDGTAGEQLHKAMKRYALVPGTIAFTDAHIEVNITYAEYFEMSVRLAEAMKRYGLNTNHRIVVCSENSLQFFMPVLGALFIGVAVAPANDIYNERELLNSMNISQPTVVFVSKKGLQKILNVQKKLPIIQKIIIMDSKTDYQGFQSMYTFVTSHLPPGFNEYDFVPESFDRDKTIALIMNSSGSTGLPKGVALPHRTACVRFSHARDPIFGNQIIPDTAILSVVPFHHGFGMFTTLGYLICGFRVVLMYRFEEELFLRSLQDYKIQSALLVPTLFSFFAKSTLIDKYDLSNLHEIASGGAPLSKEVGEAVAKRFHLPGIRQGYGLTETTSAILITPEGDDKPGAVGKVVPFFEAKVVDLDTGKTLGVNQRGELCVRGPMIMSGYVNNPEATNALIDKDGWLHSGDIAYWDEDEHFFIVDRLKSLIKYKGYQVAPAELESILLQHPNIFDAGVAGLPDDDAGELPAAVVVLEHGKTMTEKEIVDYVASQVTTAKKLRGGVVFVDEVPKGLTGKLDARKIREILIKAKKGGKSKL
Assay: Biochemical firefly luciferase enzyme assay for NPC (AID 624030);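 further: purified P. pyralis luciferase at 10 nM with luciferin and ATP substrate; 0% = DMSO and -100% = full luciferase inhibition by PTC124 control; nearly all actives have a fitted effect of over 70% in size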
Details: purified P. pyralis luciferase, luminescence, 5 min; series mostly up to 58.6 µM; activity change, negative = inhibition: at the top concentration
In short: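 Direct inhibition of firefly luciferase enzyme (10 nM final, 50 mM Tris Acetate) assessed by luminescence within 5 minutes. Percent activity scaled between DMSO and PTC124 positive control, with concentration-effect curves classified by fit quality and response.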

SMILES	activity change, negative = inhibition
COc1cc(CCN)c(OC)cc1Br	-0.0378% [at 123 µM] (inactive)
CN[C@H]1C[C@@H](N)[C@H](O)[C@@H](O[C@@H]2O[C@H](CO)[C@H](O)[C@@H]3O[C@]4(O[C@@H]23)O[C@H]([C@@H](N)CO)[C@H](O)[C@@H](O)[C@H]4O)[C@@H]1O	5.77% (inactive)
CC(=O)OC1CC(OC2C(O)CC(OC3C(O)CC(O[C@H]4CC[C@]5(C)C6CC[C@]7(C)[C@@H](C8=CC(=O)OC8)[C@@H](O)C[C@]7(O)[C@@H]6CC[C@@H]5C4)OC3C)OC2C)OC(C)C1OC1OC(CO)C(O)C(O)C1O (stereo partly specified)	-4.59% (inactive)
C=C/C=C/CC1=C(C)[C@@H](OC(=O)[C@@H]2[C@@H](/C=C(\C)C(=O)OC)C2(C)C)CC1=O (tested in a mixture with another compound)	-6.8% (inactive)
C[C@]12CCC3[C@@H](CCC4=CC(=O)CC[C@@]43C)C1CCC2OC(=O)CCc1ccccc1 (stereo partly specified)	-2.57% [at 123 µM] (inactive)
COc1ccc2c3c1OC1[C@H](O)CCC4[C@@H](C2)N(C)CC[C@]314 (stereo partly specified)	1.03% [at 123 µM] (inactive)

System: not listed separately
Assay: S16 Schwann cell PMP22 intronic element firefly luciferase assay (AID 624032); further: nearly all actives have a fitted effect of over 30% in size; further: potency means the concentration at half of the fitted maximal effect;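 on activity change, negative = inhibition: plate controls were DMSO for no effect and PTC124 positive control mean for full effect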
Details: S16 rat Schwann cells, PMP22 element FLuc, 24 h; series mostly up to 57.5 µM; activity change, negative = inhibition: at the top concentration
In short: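 Luciferase reporter of PMP22 intronic-element expression in stably transfected S16 rat Schwann cells, read by ONE-Glo luminescence after 24 h compound exposure at 37 C. Activity scaled between DMSO (0%) and positive-control PTC124; concentration-effect curves quality-classified.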

SMILES	Potency	activity change, negative = inhibition
CNC[C@H](O)c1ccc(OC(=O)C(C)(C)C)c(OC(=O)C(C)(C)C)c1	0.0098 µM (active)	–
NC(C(=O)O)[C@@H]1CC(Cl)=NO1 (stereo partly specified)	2.56 µM (active)	–
COc1cc(-c2ccc(-[n+]3nc(-c4ccccc4)nn3-c3ccc([N+](=O)[O-])cc3)c(OC)c2)ccc1-[n+]1nc(-c2ccccc2)nn1-c1ccc([N+](=O)[O-])cc1	14.4 µM (active)	–
NC(=O)Oc1ccc(Cc2ccccc2)cc1	–	39.3% (inactive)
NCCCC(N)CC(=O)NCC1NC(=O)C(CO)NC(=O)C(N)CNC(=O)C(C2CCN=C(N)N2)NC(=O)/C(=C/NC(N)=O)NC1=O (stereo not drawn) (H-[Dap]S[Dap](ξβ3hOrn)[ΔAla(Z-3-ureido)][X3]; lactam 1-C; configuration not given here)	–	42.8% (inactive)
CC(=O)NC1[C@H]([C@H](O)[C@H](O)CO)OC(C(=O)O)=C[C@H]1N=C(N)N (stereo partly specified)	–	5.91% (inactive)
CCCCCCCCCCCCCCCCCC[N+](C)(C)CCC[Si](OC)(OC)OC	0.572 µM (active)	–
C[C@]12C=CC(=O)N[C@@H]1CC[C@@H]1C2CC[C@]2(C)C(C(=O)Nc3cc(C(F)(F)F)ccc3C(F)(F)F)CC[C@@H]12 (stereo partly specified)	16.1 µM (active)	–
Cc1ncc(C[n+]2csc(CCOP(=O)(O)O)c2C)c(N)n1	7.21 µM (active)	–
C[n+]1c2cc(N)ccc2cc2ccc(N)cc21	1.81 µM (active)	–
CC1OC(OC2C(O)CC(OC3C(O)CC(OC4CCC5(C)C(CCC6C5CCC5(C)C(C7=CC(=O)OC7)CCC65O)C4)OC3C)OC2C)CC(O)C1O (stereo unspecified)	10.2 µM (active)	–
Cc1cn([C@H]2C[C@H](O)[C@@H](CO)O2)c(=O)[nH]c1=O	–	15.8% (inactive)

Target: Tumor susceptibility gene 101 protein (Homo sapiens) (UniProt Q99816)
Sequence (Q99816 whole entry, looked up): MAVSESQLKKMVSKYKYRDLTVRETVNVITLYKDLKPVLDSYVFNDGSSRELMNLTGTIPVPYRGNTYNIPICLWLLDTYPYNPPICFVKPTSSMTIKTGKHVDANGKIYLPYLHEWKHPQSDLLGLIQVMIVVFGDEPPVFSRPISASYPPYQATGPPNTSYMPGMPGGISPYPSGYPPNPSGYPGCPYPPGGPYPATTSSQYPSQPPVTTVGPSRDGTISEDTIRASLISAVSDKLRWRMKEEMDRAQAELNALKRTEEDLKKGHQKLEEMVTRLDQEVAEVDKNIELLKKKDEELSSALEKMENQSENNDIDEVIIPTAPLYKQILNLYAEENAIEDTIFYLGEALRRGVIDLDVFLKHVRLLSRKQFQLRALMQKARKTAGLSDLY
Assay: qHTS Assay for Iinhibitors of HIV-1 Budding by Blocking the Interaction of PTAP/TSG101: Hit Validation (AID 651600); further: nearly all actives have a fitted effect of over 70% in size; further: potency means the concentration at half of the fitted maximal effect; on activity change, negative = inhibition: on the % scale 0 is the no-effect control and ±100 the full control effect
Details: PTAP peptide/TSG101 UEV interaction, biochemical assay; series mostly up to 57.5 µM; activity change, negative = inhibition: at the top concentration
In short: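 Fluorescence polarization binding assay: Tsg101 binding domain (10 uM final) pre-dispensed with compounds, then FITC-labeled PTAP-motif peptide (50 nM final) added; 20 min at r.t. in HEPES pH 7.5 buffer with NaCl, Tween 20, EDTA, TCEP.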

SMILES	Potency	activity change, negative = inhibition
COc1cccc2c1C(=O)c1c(O)c3c(c(O)c1C2=O)CC(O)(C(C)=NO)CC3OC1CC(N)C(O)C(C)O1 (stereo unspecified)	10.3 µM (active)	–
CC(C)C[C@H]1C(=O)N2CCC[C@H]2[C@]2(O)O[C@](NC(=O)[C@@H]3C=C4c5cccc6[nH]cc(c56)C[C@H]4N(C)C3)(C(C)C)C(=O)N12	–	-7.73% (inactive)
COc1ccc(N2C(=O)NC(=O)/C(=C\c3cn(C)c4ccccc34)C2=O)cc1	–	-1.68% (inactive)
